Compounds without any hit were thinned out: in the full panel of roughly 79,000, 15% have a hit. The source made the active and inactive calls. No stated cut-off is given here; in the data, active means growth inhibition above about 70%; inactive means the rest.
Tests used:
[1] = NCI Yeast Anticancer Drug Screen. Data for the rad50 strain (AID 155);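 further: 0% = growth of vehicle-only cultures of the same strain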; conditions: S. cerevisiae rad50 strain growth inhibition; at 50.0 µM; active compounds read high
Summary of the method: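 DNA repair mutant yeast, compound exposure, growth read-out; inhibition is taken relative to vehicle.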

[2] = NCI Yeast Anticancer Drug Screen. Data for the mec2-1 strain (AID 157); conditions: S. cerevisiae mec2-1 strain, at 50.0 µM, active compounds read high
Summary of the method: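 Each compound was tested on mec2-1 yeast, a strain altered in DNA damage repair or cell cycle control. Growth inhibition is reported relative to vehicle.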

[3] = NCI Yeast Anticancer Drug Screen. Data for the sgs1 mgt1 strain (AID 161);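 further: 0% = growth of cultures given vehicle only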; conditions: S. cerevisiae sgs1 mgt1 strain, at 50.0 µM, active compounds read high
Summary of the method: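 Read-out: growth inhibition vs vehicle controls. Cells: mutant yeast strain deficient in DNA damage repair.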

[4] = NCI Yeast Anticancer Drug Screen. Data for the cln2 rad14 strain (AID 165);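 further: 0% = growth equal to vehicle treated cultures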; conditions: S. cerevisiae cln2 rad14 strain, at 50.0 µM, active compounds read high
Summary of the method: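 Test compounds were added to cln2 rad14 yeast cultures; inhibition of growth was then determined by comparison with vehicle treatment.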

[5] = NCI Yeast Anticancer Drug Screen. Data for the bub3 strain (AID 167); conditions: S. cerevisiae bub3 mutant strain, at 50.0 µM, active compounds read high
Summary of the method: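 In this screen, a yeast mutant lacking normal mitotic checkpoint function is challenged with compound. Relative growth versus vehicle gives the inhibition value.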

[6] = NCI Yeast Anticancer Drug Screen. Data for the mlh1 rad18 strain (AID 175); conditions: S. cerevisiae mlh1 rad18 strain growth inhibition; at 50.0 µM; active compounds read high
Summary of the method: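 Inhibition values reflect reduced growth of mutant yeast versus vehicle-treated controls following compound exposure; the mutations affect DNA damage repair.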

| SMILES | growth inhibition [1] | growth inhibition [2] | growth inhibition [3] | growth inhibition [4] | growth inhibition [5] | growth inhibition [6] |
| --- | --- | --- | --- | --- | --- | --- |
| Nc1nc2ncn(CC(O)COC(=O)c3ccccc3)c2c(=O)[nH]1 (configuration not stated) | 23.8% (inactive) | -8.85% (inactive) | 27.3% (inactive) | 28.3% (inactive) | 27.4% (inactive) | 39.2% (inactive) |
| NS(=O)(=O)c1nc(S(=O)(=O)O)c2[nH]cnc2n1 | 3.7% (inactive) | -0.35% (inactive) | -6.75% (inactive) | -4.2% (inactive) | -45.3% (inactive) | 14.2% (inactive) |
| Cc1ccc(S(=O)(=O)C2=c3nc4ccccc4cc3=C3C(=O)c4ccccc4C(=O)C32)cc1 (configuration not stated) | -14.3% (inactive) | -18.9% (inactive) | -20.8% (inactive) | -75.9% (inactive) | -24.4% (inactive) | -3.7% (inactive) |
| NC1CC(=O)c2c(Cl)sc(Cl)c21 (configuration not stated) | 51.4% (inactive) | 35.7% (inactive) | 60.5% (inactive) | 41.6% (inactive) | 27.6% (inactive) | 1.15% (inactive) |
| CC1(C)CCC2(CC1)CC[N+](C)(CCC[N+](C)(C)C)CC2 | -26.6% (inactive) | -8.4% (inactive) | -10.8% (inactive) | -11.8% (inactive) | 8.7% (inactive) | -11.2% (inactive) |
| N#CCCCCCCO | 14.6% (inactive) | -20.6% (inactive) | 11.4% (inactive) | 15.4% (inactive) | 5.35% (inactive) | 17.5% (inactive) |
| O=S(=O)(O)CCCCO | 4.4% (inactive) | -29.9% (inactive) | 0.9% (inactive) | 22.2% (inactive) | 6.15% (inactive) | 10.2% (inactive) |
| CN1C(=O)C2(C=CCCC2)c2ccccc21 (configuration not stated) | -10.5% (inactive) | -8.4% (inactive) | -0.7% (inactive) | -14.3% (inactive) | -0.5% (inactive) | -10.4% (inactive) |
| CC(=O)NCC1OC2COC(c3ccccc3)OC2C2N=C(c3ccccc3)OC12 (configuration not stated) | -9.45% (inactive) | 1.3% (inactive) | 8.5% (inactive) | 7.8% (inactive) | 14.8% (inactive) | 81.8% (active) |
| Cc1ccc2ccc(C)nc2c1 | 15.8% (inactive) | -23.7% (inactive) | -5.85% (inactive) | 7.15% (inactive) | 18.2% (inactive) | -22.9% (inactive) |
| Cc1nc2c(-c3ccccc3)[nH]c(C)c2c(=O)o1 | -17.2% (inactive) | -40.1% (inactive) | -31.9% (inactive) | -8.8% (inactive) | -18.5% (inactive) | -24.4% (inactive) |
| O=[N+]([O-])c1ccc2nc(-c3ccccc3[N+](=O)[O-])[nH]c2c1 | 0.2% (inactive) | 0.85% (inactive) | 2.5% (inactive) | -49.5% (inactive) | -7.35% (inactive) | -5.15% (inactive) |
| COc1cc2c(oc(=O)c3c4occc4cc(OC)c23)c2cccc(O)c12 | -31.6% (inactive) | -47% (inactive) | -37.2% (inactive) | -13.6% (inactive) | -24.8% (inactive) | -56.2% (inactive) |
| O=C(OCc1ccccc1CN1CCOCC1)c1cccc(Cl)c1 | 13.8% (inactive) | -1.55% (inactive) | 17.3% (inactive) | -0.05% (inactive) | -6.25% (inactive) | 7.35% (inactive) |
| CCOC(=O)C(C#N)C1(C(C#N)C(=O)OCC)C(=O)Nc2ccccc21 (configuration not stated) | 1.8% (inactive) | 14.6% (inactive) | 19.8% (inactive) | 21.8% (inactive) | 24.7% (inactive) | 32.3% (inactive) |
| C=C(S(=O)(=O)CC)S(=O)(=O)CC | 28.9% (inactive) | -7.75% (inactive) | -3.8% (inactive) | -53% (inactive) | -6.5% (inactive) | 4.4% (inactive) |
| CCCCCN(CCCCC)C(=O)C(C)C | -4.45% (inactive) | 7.8% (inactive) | 4.6% (inactive) | -30.1% (inactive) | -2% (inactive) | 5.8% (inactive) |
| S=C1N=C(Cl)/C(=C\c2ccco2)N1 | -4.55% (inactive) | -18% (inactive) | 12.1% (inactive) | 4.2% (inactive) | 15.9% (inactive) | -20.6% (inactive) |
| O=c1[nH]c(N2CCN(c3ccccc3)CC2)nc2cc3ccccc3cc12 | 2.55% (inactive) | -10.6% (inactive) | -13.6% (inactive) | -26.8% (inactive) | -5.15% (inactive) | -16.9% (inactive) |

| SMILES | growth inhibition [1] | growth inhibition [2] | growth inhibition [3] | growth inhibition [4] | growth inhibition [5] | growth inhibition [6] |
| --- | --- | --- | --- | --- | --- | --- |
| CSCCCCCCSC | -0.1% (inactive) | 5.1% (inactive) | -2.75% (inactive) | -27.8% (inactive) | -5.35% (inactive) | 5.9% (inactive) |
| O=C1CC(C2OCOC3COCOC32)CC(=O)N1 (configuration not stated) | 4.15% (inactive) | -5.1% (inactive) | -7.15% (inactive) | 2.3% (inactive) | -12.8% (inactive) | -1.65% (inactive) |
| COC(=O)/C(=C/C=C/c1ccccc1)N=[N+]=[N-] | -20.5% (inactive) | 7.5% (inactive) | -12% (inactive) | -11.6% (inactive) | 3.2% (inactive) | -10.1% (inactive) |
| CCCNC(=S)N/N=C/c1cccc(C)n1 | -23.3% (inactive) | -26.1% (inactive) | 2.15% (inactive) | 15.2% (inactive) | 24.2% (inactive) | -12% (inactive) |
| c1ccc([P+](Cc2ccc(C[P+](c3ccccc3)(c3ccccc3)c3ccccc3)cc2)(c2ccccc2)c2ccccc2)cc1 | 48.2% (inactive) | 35.6% (inactive) | 29.4% (inactive) | 40.5% (inactive) | 47.9% (inactive) | 37.5% (inactive) |
| CC[N+](C)(CC)CCOc1nc2c(c(=O)n(C)c(=O)n2C)n1C | -9.5% (inactive) | -6.85% (inactive) | -6.05% (inactive) | 5.25% (inactive) | -22.5% (inactive) | -2.65% (inactive) |
| ClCC1CCCO1 (configuration not stated) | 23.1% (inactive) | 12.6% (inactive) | 31.1% (inactive) | 3.35% (inactive) | 24.9% (inactive) | 25.6% (inactive) |
| O=P(O)(Cc1ccccc1)OCC1(O)OCC(O)C(O)C1O (configuration not stated) | -16.1% (inactive) | -6.35% (inactive) | -28.6% (inactive) | 12.7% (inactive) | -19.8% (inactive) | -23.2% (inactive) |
| CCOC(=O)C1(C)Sc2ccccc2N=C1c1ccccc1 (configuration not stated) | 25.9% (inactive) | 48.5% (inactive) | 45.5% (inactive) | 7.35% (inactive) | 26.1% (inactive) | 17.6% (inactive) |
| CC(=O)OCC(C)CCC(C)COC(C)=O (configuration not stated) | -22.2% (inactive) | -9.4% (inactive) | -21.8% (inactive) | -11.4% (inactive) | 0.45% (inactive) | -31.6% (inactive) |
| N=C(N)SCC(O)c1ccccc1 (configuration not stated) | 6.35% (inactive) | -11.4% (inactive) | -13.6% (inactive) | -42.4% (inactive) | -3.1% (inactive) | -19.5% (inactive) |
| O=C1NCC(c2ccccc2)(C2CC2)O1 (configuration not stated) | 7.85% (inactive) | 6.65% (inactive) | -13.3% (inactive) | -44.6% (inactive) | 5.1% (inactive) | -27.1% (inactive) |
| CC(=O)/C=C\C(=O)NNS(=O)(=O)c1ccc(C)cc1 | 20.6% (inactive) | 12.7% (inactive) | -1.75% (inactive) | 9.35% (inactive) | 34.1% (inactive) | 46.7% (inactive) |
| Cc1[nH]ccc(=O)c1OC(=O)C12CC3CC(CC(C3)C1)C2 | 15.8% (inactive) | 16.6% (inactive) | 36% (inactive) | 19.2% (inactive) | 2.7% (inactive) | 23% (inactive) |
| CCOC(=O)COc1c(C)cccc1Cl | 4.2% (inactive) | 0.6% (inactive) | -0.25% (inactive) | -28.9% (inactive) | -23.6% (inactive) | -24.6% (inactive) |
| CN1CC(O)C(C(=O)NC23CC4CC(CC(C4)C2)C3)C1 (configuration not stated) | 30.8% (inactive) | 4.15% (inactive) | 11.8% (inactive) | 14.1% (inactive) | 10.4% (inactive) | 30.2% (inactive) |
| CC1=NN(C(=O)CC(=O)Nc2cccc(Cl)c2)C(=O)C1N=Nc1ccc(C(=O)O)cc1 (configuration not stated) | -3.25% (inactive) | 1.35% (inactive) | 6.1% (inactive) | -25% (inactive) | -3.2% (inactive) | 6.55% (inactive) |
| CC(=O)SSC12CC3CC(CC(C3)C1)C2 | -24.6% (inactive) | -17.4% (inactive) | -4.75% (inactive) | -48.9% (inactive) | 0.55% (inactive) | -7.7% (inactive) |
